Measurements published in publication PMC5540273 (PLoS ONE, 2017).

Key:
Settings in all cases: concentration: 1 μM, replicates: in singlicate; n = 1
[1] = test system: T1, RSK1(Kin.Dom.1-N-terminal)
T1 construct: gene RPS6KA1

[2] = test system: T2, RSK1(Kin.Dom.2-C-terminal)
T2 construct: gene RPS6KA1

[3] = test system: T3, RSK2(Kin.Dom.1-N-terminal)
T3 construct: gene RPS6KA3

[4] = test system: T4, RSK2(Kin.Dom.2-C-terminal)
T4 construct: gene RPS6KA3

[5] = test system: T5, RSK3(Kin.Dom.1-N-terminal)
T5 construct: gene RPS6KA2

[6] = test system: T6, RSK3(Kin.Dom.2-C-terminal)
T6 construct: gene RPS6KA2

[7] = test system: T7, RSK4(Kin.Dom.1-N-terminal)
T7 construct: gene RPS6KA6

[8] = test system: T8, RSK4(Kin.Dom.2-C-terminal)
T8 construct: gene RPS6KA6

S6K1 = test system: S6K1
SBK1 = test system: SBK1
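Further: KINOMEscan kinase panel screen.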

SMILES	%Inh [1] [%]	%Inh [2] [%]	%Inh [3] [%]	%Inh [4] [%]	%Inh [5] [%]	%Inh [6] [%]	%Inh [7] [%]	%Inh [8] [%]	%Inh (S6K1) [%]	%Inh (SBK1) [%]
OCCCNc1nccc(-c2c(-c3cccc(C(F)(F)F)c3)nn3cc(C(F)(F)F)ccc23)n1 [GW630813]	0	32	0	5	0	0	0	89	1	0
Cc1ccccc1COc1cc(-n2cnc3cc(Cl)ccc32)sc1C(N)=O [GW813349]	16	0	2	49	5	0	0	42	8	0
Nc1ncnc2c1ncn2-c1ccc(Cl)cc1 [AH2635]	9	4	0	0	0	0	0	46	0	0
Cc1nn2c(=O)cc(N3CCOCC3)nc2n1Cc1cccc(Cl)c1Cl [GSK2342769]	0	0	9	3	25	0	5	0	1	14
Nc1nc(-c2ccccc2F)c(-c2ccnc3ccccc23)s1 [GW560459]	0	35	6	95.6	0	1	0	89	0	6
CCCNC(=O)Nc1ccc(Oc2ncnc3ccn(C)c23)cc1	14	13	27	0	0	5	25	0	0	20
COc1cc2ncn(-c3cc(OCc4ccc(S(C)(=O)=O)cc4)c(C(N)=O)s3)c2cc1OC [GW869979]	1	0	26	0	0	7	27	6	19	37
CCn1c(-c2nonc2N)nc2ccccc21 [SB-693162/GW549034]	6	4	41	3	4	19	48	15	43	22
Cn1c(=O)c(F)c(Nc2ccc(I)cc2F)c2c(=O)n(OC[C@H](O)CO)cnc21	18	12	39	38	11	1	0	6	0	0
CN(C)c1cc(-c2ccc3c(N)n[nH]c3c2)nc(N)n1 [GSK2219329]	11	0	0	0	0	4	0	14	2	7
COc1ccc(-c2cc3c(C)nc(N)nc3n([C@H]3CC[C@H](O)CC3)c2=O)cn1	6	0	0	0	0	0	0	0	0	0
Cc1c(Cn2c(C)nn3c(=O)cc(N4CCO[C@H](C)C4)nc23)cccc1C(F)(F)F [GSK2373690]	49	0	9	0	22	0	0	0	9	28
O=C(NCCNc1ccnc(Nc2ccc(F)cc2)n1)Nc1ccc2c(c1)OCO2 [GSK1379882]	15	22	14	30	0	0	0	12	0	6
Cc1nnc(-c2ccc3ncn(-c4ccc(S(C)=O)cc4)c3c2)o1 (centres unmarked)	19	21	4	0	0	18	0	32	0	0
COC(=O)c1c(-c2ccccc2)c2cc(Br)ccc2c(=O)n1Cc1ccc(NC(=O)CCC(=O)O)cc1	0	5	0	29	16	15	0	26	0	1
CC(C)(C)c1ccc(C(=O)Nc2cn3cc(-c4ccccc4)ccc3n2)cc1	0	0	3	0	24	100	0	0	0	0
Nc1nc(N)c2nc(-c3ccccc3)[nH]c2n1 [SKF-12778]	0	0	9	9	18	0	15	1	8	10
